PubChem BioAssay
Records with an inconclusive call do not appear. The source made the active and inactive calls. Cut-off read from the data, not from the text of the source, unless noted: active = percent of DMSO control GFP below about 86%; inactive = the rest, inconclusive results apart.

Legend:
[1] = rapamycin-like changes in RPL19A-GFP expression – cell-based, S. cerevisiae, multiplex flow cytometry, primary screen (AID 1862);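 note: lower values mimic rapamycin by blocking the RPL19A rise seen in DMSO cells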; details: S. cerevisiae RPL19A-GFP strain, flow cytometry fluorescence, 3 h; at 10 µM; stronger effect = lower value
[2] = TOR pathway GLN3 branch reporter MEP2-GFP changes – S. cerevisiae, multiplex flow cytometry, primary screen (AID 1867;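 active = GFP response, as percent of the DMSO control, above the screen-wide mean plus 3 SD, about 139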;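 note: median GFP channel fluorescence of barcode-gated MEP2-GFP cells measured by flow cytometry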); details: S. cerevisiae MEP2-GFP strain, 3 h, at 10 µM, stronger effect = higher value, 100% means same as DMSO wells
[3] = TOR pathway RTG branch CIT2 reporter changes – S. cerevisiae, GFP fusion, multiplex flow cytometry, primary screen (AID 1870;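 active = percent response above a set limit, the screen-wide mean plus 3 SD, cut at about 130% in these data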;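 note: barcoded CIT2-GFP strain pooled with four other GFP strains with rapamycin as positive control; median GFP fluorescence per well over plate mean of DMSO wells so 100% = DMSO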); details: S. cerevisiae CIT2-GFP expression, 3 h, at 10 µM, stronger effect = higher value
[4] = TOR pathway LAP4-GFP level changes – S. cerevisiae, multiplex flow cytometry, primary screen (AID 1873;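 active = GFP signal, as percent of the solvent control, above the screen mean plus 3 SD, about 149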); details: S. cerevisiae LAP4-GFP expression, 3 h, at 10 µM, stronger effect = higher value
[5] = yeast AGP1-GFP level changes, GLN3 branch – cell-based, multiplex flow cytometry, S. cerevisiae, primary screen (AID 1887;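 active = GFP signal above the screen-wide mean plus 3 SD, that is over about 124.5% of the solvent control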;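 note: AGP1-GFP fusion strain of S. cerevisiae within a five-strain barcoded multiplex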); details: 3 h, at 10 µM, stronger effect = higher value
[6] = hit retest on RPL19A-GFP reporter strain – cell-based, S. cerevisiae, flow cytometry, cherry picks, mother/daughter gates, confirmation (AID 2270;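 active = GFP response below 50% of the DMSO control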); details: 3 h, at 10 µM, stronger effect = lower value, 100 = same GFP as DMSO wells
[7] = yeast TOR pathway reporter LAP4-GFP change – cell-based, cherry picks, flow cytometry, mother/daughter gates, confirmation (AID 2271;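 active = GFP response above 150% of the DMSO control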;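 note: ratio of sample to DMSO plate mean so 100% equals DMSO level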); details: S. cerevisiae LAP4-GFP strain, 3 h, at 10 µM, stronger effect = higher value, 100 means same as DMSO control
[8] = TOR pathway reporter MEP2-GFP, retest of hits – S. cerevisiae, flow cytometry GFP, cherry picks, confirmation (AID 2272;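 active = GFP response above 150% of the DMSO control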;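 note: ratio of well signal to plate DMSO mean so 100% equals DMSO level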); details: S. cerevisiae MEP2-GFP strain, 3 h, at 10 µM, stronger effect = higher value
[9] = TOR pathway CIT2 reporter hit retest – S. cerevisiae, GFP fusion, cherry picks, mother/daughter gates, confirmation (AID 2274;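 active = GFP response above 150% of the DMSO level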); details: S. cerevisiae CIT2-GFP strain, flow cytometry, 3 h, at 10 µM, stronger effect = higher value
[10] = reduced mouse 2C T cell binding to pMHC/ICAM-1 vesicles – MLPCN validation set, flow cytometry, LFA-1/ICAM-1 modulator project, pilot screen (AID 2523;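 active = response below a set limit, under 55% cells CD8-positive and vesicle-bound, and CD8 cells' 90th-percentile brightness under 279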;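 for vesicle binding response: mean PE anti-B7-1 fluorescence of CD8+ cells relative to row control; 100% = QL9-loaded vesicles with DMSO vehicle in the same plate row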); details: 2C mouse CD8+ T cells, at 7 µM, stronger effect = lower value; double positive events: measured here: CD8+/vesicle+ event percentage
[11] = measured here: daughter cell gate
[12] = measured here: mother cell gate
[13] = measured here: daughter cell gate response
[14] = measured here: mother cell gate response

| Structure (SMILES) | percent of DMSO control GFP [1] | GFP response vs DMSO [2] | percent response of DMSO control [3] | GFP response vs DMSO [4] | GFP response, % of DMSO [5] | GFP response vs DMSO [6] | GFP response vs DMSO [6, 11] | GFP response vs DMSO [6, 12] | GFP response relative to DMSO [7] | GFP response relative to DMSO [7, 13] | GFP response relative to DMSO [7, 14] | GFP response vs DMSO [8] | GFP response, % of DMSO [9] | GFP response, % of DMSO [9, 11] | GFP response, % of DMSO [9, 12] | double positive events [10] | vesicle binding response [10] |
| --- | --- | --- | --- | --- | --- | --- | --- | --- | --- | --- | --- | --- | --- | --- | --- | --- | --- |
| COc1cc2c(cc1OC)C(c1ccccc1)=NCC2 | 92.2% (inactive) | 144% (active) | 103% (inactive) | 84.2% (inactive) | 97.7% (inactive) | 98.2% (inactive) | 97.6% | 99.7% | 88.9% (inactive) | 88% | 87.6% | 100% (inactive) | 103% (inactive) | 106% | 102% | 59.5% | 202% (inactive) |
| CC(=O)[C@@]1(O)CC[C@H]2[C@@H]3CCC4=CC(=O)CC[C@]4(C)[C@H]3[C@@H](O)C[C@@]21C | 104% (inactive) | 95.9% (inactive) | 94.9% (inactive) | 90.3% (inactive) | 96.4% (inactive) | 99.3% (inactive) | 99.3% | 99.7% | 97.7% (inactive) | 97.9% | 96.5% | 102% (inactive) | 96.4% (inactive) | 98.3% | 94.5% | 56.2% | 182% (inactive) |
| O=[N+]([O-])c1cccc2cn[nH]c12 | 94.4% (inactive) | 155% (active) | 114% (inactive) | 91.3% (inactive) | 94.2% (inactive) | 97.3% (inactive) | 96.4% | 95.2% | 98.9% (inactive) | 97.5% | 99.5% | 106% (inactive) | 103% (inactive) | 101% | 103% | 51.9% | 56% (active) |
| CC(=O)OCC(=O)[C@@]1(O)CC[C@H]2[C@@H]3CCC4=CC(=O)CC[C@]4(C)[C@H]3[C@@H](O)C[C@@]21C | 101% (inactive) | 104% (inactive) | 96.6% (inactive) | 97.3% (inactive) | 103% (inactive) | 95.8% (inactive) | 97.1% | 97.7% | 96.7% (inactive) | 99.2% | 95.1% | 100% (inactive) | 99.7% (inactive) | 101% | 98.5% | 62.5% | 4910% (inactive) |
| CC(=O)Nc1ccc(S(=O)(=O)c2ccc(N)cc2)cc1 | 97.9% (inactive) | 126% (inactive) | 136% (active) | 77.6% (inactive) | 85.4% (inactive) | 103% (inactive) | 101% | 104% | 105% (inactive) | 103% | 106% | 102% (inactive) | 102% (inactive) | 101% | 102% | 62.6% | 203% (inactive) |
